This is one part of a sample in which hits are shown more often than they occur.
DT40 TDP1 no CPT: qHTS for Inhibitors of human tyrosyl-DNA phosphodiesterase 1 (TDP1): qHTS in cells in absence of CPT; DT40 Tdp1-/- hTDP1 cells, no CPT, ATP luminescence, 48 h; AID 686978, 2013; Potency, µM (series often up to 46.2 µM), for the others: at the top dose activity change, negative = growth inhibition, most hits filed as inhibitors; 15% of 420,000 active; note: potency is the fitted concentration of half-maximal effect; nearly all actives have a fitted effect of over 55% in size
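Readout: luminescence from CellTiter-Glo after 30 min in the dark at RT. Cells: DT40 Tdp1-/- with stable hTDP1, 400/well. Exposure: compounds alone, ≥48 hr, 37 °C.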
IL1B secr inh: inhibitors of inflammasome signaling (IL-1 beta secretion); 4.7% of 360,000 active; THP-1 LPS/ATP IL-1B secretion, AlphaLISA, 16 h; hits give low values; activity change, % at 57.5 µM; in the data active = activity change below about -50%; inconclusive = mostly about -30% to -49%
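THP-1 cells pretreated 1 hr with compounds (up to 57.5 uM final), then stimulated with LPS (250 ng/mL final) plus ATP (1.25 mM final); secreted IL-1B measured by AlphaLISA after 16 hr, decreased signal indicating inhibition.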
HT1080NT lethal: kills 2HG-producing HT-1080-NT fibrosarcoma cells. HT-1080-NT fibrosarcoma viability, CellTiter-Glo ATP luminescence, 48 h. Potency, µM (doses to about 46.1 µM), for the others: top-dose activity, negative = less viability, most hits filed as cytotoxic. 1.6% of 360,000 active. AID 686970;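 note: NT is the 2HG producing partner of a matched IDH1 knockdown line; potency is the fitted concentration of half-maximal effect; 0% = DMSO-treated cells and -100% = media-only wells without cells; nearly all actives have a fitted effect of over 55% in size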
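HT-1080-NT fibrosarcoma cells (2HG-overproducing), 750 cells/well in RPMI with 5% FBS, dosed after 2 h and incubated 48 h at 37C. CellTiter-Glo luminescence normalized to DMSO and no-cell wells; concentration-response curves fitted and classed.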
12-LOX inh: ALOX12 (human) lipoxygenase inhibition | Potency, µM (top dose mostly 108 µM), without a hit: top-dose activity change, negative = inhibition, usual class: inhibitors | AID 1671190 | purified 12hLO, xylenol orange hydroperoxide absorbance | P18054 | 1.1% of 580,000 active; note: potency is the fitted concentration of half-maximal effect
Target sequence (P18054 whole entry, looked up): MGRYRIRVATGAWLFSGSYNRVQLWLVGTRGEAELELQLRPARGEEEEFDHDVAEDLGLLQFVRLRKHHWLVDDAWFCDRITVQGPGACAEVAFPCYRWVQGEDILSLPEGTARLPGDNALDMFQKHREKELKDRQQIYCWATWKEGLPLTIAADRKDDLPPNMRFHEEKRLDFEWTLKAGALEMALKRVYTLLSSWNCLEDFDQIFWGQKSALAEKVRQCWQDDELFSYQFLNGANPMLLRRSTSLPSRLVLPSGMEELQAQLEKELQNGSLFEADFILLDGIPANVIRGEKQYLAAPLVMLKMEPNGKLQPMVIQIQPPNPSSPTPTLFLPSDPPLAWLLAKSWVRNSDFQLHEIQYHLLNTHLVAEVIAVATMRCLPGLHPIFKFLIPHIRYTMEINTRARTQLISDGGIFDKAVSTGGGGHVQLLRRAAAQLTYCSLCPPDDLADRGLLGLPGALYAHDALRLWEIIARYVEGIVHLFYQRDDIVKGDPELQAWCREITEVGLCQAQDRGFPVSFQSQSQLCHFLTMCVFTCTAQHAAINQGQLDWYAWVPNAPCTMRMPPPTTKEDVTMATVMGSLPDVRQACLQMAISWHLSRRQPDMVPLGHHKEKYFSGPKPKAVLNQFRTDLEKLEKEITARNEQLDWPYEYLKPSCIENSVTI
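Hydroperoxide product was detected by ferrous iron/xylenol orange as the 573 to 405 nm absorbance ratio. Arachidonic acid at 40 uM (final) was turned over for 30 min at room temperature by 150 nM human 12hLO, pH 7.0 Hepes buffer, after 15 min compound preincubation.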
DT40 TDP1 CPT: DT40-hTDP1 cell growth loss with CPT | chicken DT40 Tdp1-/-;hTDP1 cells + 20 nM CPT, ATP luminescence, 48 h | Potency, µM (highest dose often 46.2 µM), for the others: top-dose activity change, negative = growth inhibition, most hits filed as inhibitors | 12% of 420,000 active | AID 686979; note: potency is the fitted concentration of half-maximal effect; nearly all actives have a fitted effect of over 55% in size
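Chicken DT40 Tdp1-/- cells complemented with human TDP1, 400 cells/well, exposed to compounds plus 20 nM camptothecin for at least 48 h at 37 C; viability read as ATP content by CellTiter-Glo luminescence.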
HT1080 IDH1KD tx: kills HT-1080 cells with IDH1 knockdown. AID 686971. 2% of 360,000 active. HT-1080 IDH1 knockdown viability, ATP luminescence, 48 h. Potency, µM (top dose mostly 46.1 µM), without a hit: top-dose activity, negative = toxicity, most hits filed as cytotoxic;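 note: potency is the fitted concentration of half-maximal effect; 0% = DMSO wells and -100% = cell-free medium wells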
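HT-1080-IDH1KD cells (IDH1 knocked down), 750/well in RPMI with 5% FBS, treated with compound 48 h at 37 degrees C. Viability by CellTiter-Glo luminescence, normalised to DMSO and no-cell wells; concentration-response curves classed.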
An asterisk follows results filed as active; ? = inconclusive; . = no result shown. Unless noted, calls come from the whole dose curve; as a rule, active = well fitted curve in the direction sought with a large enough effect; inconclusive = small, poorly fitted or top-dose-only effect, or another doubt; inactive = no such curve, though single readings can be large; an effect the other way counts as inactive or inconclusive. Unless noted, % is set by controls: 0 for no effect and ±100 for the full control effect.

SMILES	DT40 TDP1 no CPT	IL1B secr inh	HT1080NT lethal	12-LOX inh	DT40 TDP1 CPT	HT1080 IDH1KD tx
Cn1cccc1CC(=O)N/N=C/c1ccc(Cl)c([N+](=O)[O-])c1	-24.9%	-89.7*	-8.3%	-7.3%	-16.3%	0.7%
COc1cc(-c2nc3nc(C)cc(C)n3c2Nc2ccc(Cl)cc2)ccc1O	?	.	.	-7.5%	?	.
Cc1cc(-n2c(C)cc(C(=O)CSc3nnnn3-c3ccc(Cl)cc3)c2C)no1	7.31µM*	-1.1	-25.5%	-16.5%	?	6.9%
CCCCNC(=O)C1CCN(C(=O)c2ncn3c2COC(c2ccc(F)cc2)C3)CC1 (stereo not drawn)	.	.	.	32.0%	.	.
CCCS(=O)(=O)c1c(S(=O)(=O)CCC)c2ccc(C(C)=O)cn2c1C(=O)OC	-7.3%	-135.6*	-12.2%	-27.2%	?	-4.5%
COc1cc(SC)ccc1C(=O)N1CCN(Cc2ccccc2)CC1	?	-6.1	0.5%	-6.3%	-17.5%	-1.3%
CCN1CCN(Cc2ccc(NC(=O)c3ccc(C)c(NC(=O)c4ccno4)c3)cc2C(F)(F)F)CC1	6.51µM*	-65.1*	-14.4%	-57.5%	13µM*	-9.8%
Cc1c(CC(=O)NCc2ccc(F)cc2)c(=O)oc2c(C)c(O)ccc12	.	.	.	12.9%	.	.
C=CC[C@H](CC(=O)N(CCO)Cc1ccccc1)C(=O)N[C@H](COC(=O)[C@H](CC=C)CC(=O)OC(C)(C)C)Cc1c[nH]c2ccccc12	?	-60.5*	?	-2.3%	?	?
COc1ccc(NC(=O)CN(c2ccc(C)cc2)S(=O)(=O)c2cccc3nonc23)cc1OC	16.4µM*	.	.	0.0%	-19.3%	.
COC(=O)CN1C(C(=O)c2ccccc2)=C(OC(=O)c2ccccc2)c2ccccc2S1(=O)=O	25.9µM*	.	.	-18.2%	16.4µM*	.
CC(CC(O)C1OC1(C)C)C1CCC2(C)C3=CCC4C(C)(C)C(=O)CCC4(C)C3CC[C@@]12C (stereo partly drawn)	7.31µM*	.	.	.	5.17µM*	.
Cc1cc(C)c2ccc(/C=N/O)nc2c1O	-28.6%	8.9	-7.1%	?	-20.6%	?
CCn1c(=O)c2cc(C(=O)N3CCOCC3)sc2c2ccccc21	?	-20.4	15.7%	-2.4%	-21.1%	2.4%
CSc1nsc(N/N=C/c2ccccc2)c1C#N	?	2.9	2.1%	22.1%	6.7%	0.0%
O=C(/C=C/c1ccccc1)CCN1CCCCC1	0.92µM*	-90.5*	?	?	1.16µM*	?
CCn1nc(C(=O)NNS(=O)(=O)c2ccc(C)cc2)c2ccccc2c1=O	-18.1%	23.0	4.9%	-13.3%	-3.7%	0.7%
OC(c1ccc(F)c(F)c1)c1nc(-c2ccccc2)cs1 (stereo not drawn)	?	-2.5	-10.2%	-14.5%	?	-12.8%
CCC(C)(C)C1CCC2(CC1)NC(=O)N(CC(=O)Nc1nc(-c3ccc(C)cc3)cs1)C2=O (stereo not drawn)	7.31µM*	15.6	-0.3%	0.0%	?	4.2%
CC(=O)c1c(C)[nH]c(C(=O)Nc2cccc(S(=O)(=O)N3CCCCC3)c2)c1C	14.6µM*	?	-18.0%	?	?	-19.4%
Fc1ccc(Nc2ncncc2-c2ccoc2)cc1	-11.5%	.	.	39.8µM*	-14.5%	.
CCOC(=O)C1=C(O)c2ccccc2C(=O)/C1=C\c1ccc(C)cc1	5.8µM*	0.0	?	10µM*	5.8µM*	18.4µM*
O=C(N/N=C/c1ccc(Cl)c([N+](=O)[O-])c1)c1ccc2nc[nH]c2c1	-8.0%	-95.7*	2.6%	37.7%	0.1%	6.8%
